A selection: hits, their analogues and other compounds. The true share with any hit is near 21%.
SARS PLpro yeast: qHTS of Yeast-based Assay for SARS-CoV PLP. actives 0.19% (n = 330,000). S. cerevisiae expressing SARS-CoV PLpro, growth rescue. Potency, µM (series often up to 32.9 µM), for inactives: at the highest dose activity, positive = growth rescue, usual class: activators; calls by dose curve; further: potency means the concentration at half of the fitted maximal effect; 0% is about no effect; nearly all actives have a fitted effect of over 55% in size
NS1 function inh: qHTS Assay for Inhibitors of Influenza NS1 Protein Function | Potency, µM (doses to about 46.1 µM), for inactives: at the top dose activity, positive = more growth | actives 0.4% (n = 270,000) | AID 2326, 2010; calls by dose curve; further: potency means the concentration at half of the fitted maximal effect; actives are rising curves; nearly all actives have a fitted effect of over 50% in size
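Read-out: OD600 growth recovery of NS1-expressing budding yeast. Cells grown overnight at 30C in -URA glucose medium, washed, resuspended and diluted 1:100 in 2% galactose assay medium, pH 6.0. Same strain lacking NS1 served as positive control.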
Pf growth 48h: Primary qHTS for delayed death inhibitors of the malarial parasite plastid, 48 hour incubation; P. falciparum luciferase growth in erythrocytes, 48 h; actives 5.9% (n = 310,000); Potency, µM (series often up to 28.7 µM), without a hit: top-dose activity change, negative = inhibition, usual class: inhibitors; further: potency means the concentration at half of the fitted maximal effect; on the % scale 0 is the no-effect control and ±100 the full control effect
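Here the parasites carry a stable luciferase gene and grow inside erythrocytes in Albumax-based RPMI medium with compound for one erythrocytic cycle. Activity is scored as loss of luminescent signal.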
Shiga inhibitor: A qHTS for Small Molecule Inhibitors of Shiga Toxin. inhibition, % at 38.7 µM. Vero cells, Shiga toxin protein synthesis inhibition reporter. actives 9.2% (n = 290,000). AID 2315, 2010; in the data active means inhibition mostly above about 28%, no sharp cut-off; inactive means mostly below about 43%; further: 0% is about no effect
CHX counter: Cycloheximide Counterscreen for Small Molecule Inhibitors of Shiga Toxin. cell reporter, cycloheximide protein synthesis inhibition counterscreen. max response, %. actives 12% (n = 300,000); in the data active means max response mostly above about 13%, no sharp cut-off; inactive means mostly below about 14%; further: read at 38.3 µM for the half of the compounds with a filed dose; 0% is about no effect
Pf growth 96h: Primary qHTS for delayed death inhibitors of the malarial parasite plastid, 96 hour incubation; P. falciparum luciferase reporter growth, 96 h; actives 6.9% (n = 320,000); AID 504834, 2011; Potency, µM (top dose mostly 28.7 µM), inactives show top-dose activity change, negative = inhibition, usual class: inhibitors; further: potency means the concentration at half of the fitted maximal effect; on the % scale 0 is the no-effect control and ±100 the full control effect
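Readout is luminescence from an integrated firefly luciferase in P. falciparum. Red cells, 2% hematocrit and 0.05% parasitemia final, were cultured with compound through two parasite generations (96 hours) at 37 C, 5% CO2.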
* marks the source's active call; other numbers are inactive results; ? = inconclusive; . = not tested or not shown; ! = not active in a repeat. Unless noted, the call rests on the fitted dose curve; in most records, active means well fitted inhibition curve with a large enough effect; inconclusive means small, poorly fitted or top-dose-only effect, or another doubt; inactive means no such curve, though single readings can be large or run the other way.

SMILES	SARS PLpro yeast	NS1 function inh	Pf growth 48h	Shiga inhibitor	CHX counter	Pf growth 96h
Cc1ccc(CNCC2CCCO2)o1 (stereo not drawn)	-2%	-3%	-3%	-7	-5	13µM*
O=C(CCc1nc2cccnc2n1Cc1ccccc1)NCCc1ccc(Cl)cc1	2%	-9%	?	-4	-2	?
COc1ccc2cc(CN(CC3COCCO3)S(=O)(=O)c3ccc(Cl)cc3)c(=O)[nH]c2c1 (stereo not drawn)	4%	-6%	8%	9	8	0%
N#Cc1c(/N=C/c2cccnc2)sc2c1CCCC2	-1%	-5%	6%	15	-1	11%
Cc1ccc(/C=C2\SC(N3CCCCC3)=NC2=O)cc1	-10%	1%	-5%	73*	42*	390%
C/C=C/C(O)c1ccc2ccccc2c1 (stereo not drawn)	-5%	26%	-15%	26*!	20*!	?
CCC(COC)NCc1cn(-c2ccc(F)cc2F)nc1-c1ccccc1C (stereo not drawn)	0%	-1%	?	-15	-3	9%
C/C(=N\NC(=O)c1ccccc1)c1ccc2c(c1)OCO2	2%	-9%	.	96*	51*	-17%
COc1cc(OC)c(-c2nn3c(C4CCCCC4)nnc3s2)cc1OC	1%	-78%	5.2µM*	-3	-4	44%
CCN(CC)S(=O)(=O)c1ccc(NC(=O)c2ccccn2)cc1	-12%	-8%	57%	96*	30*	27%
COC(=O)CC1c2ccccc2S(=O)(=O)N1Cc1ccccc1 (stereo not drawn)	1%	2%	13%	17	9	-19%
COCCN1C=C(C(=O)OC)C(c2ccc(OC)c(OC)c2)C(C(=O)OC)=C1	2%	-10%	-9%	-2	-2	.
Cc1c(NC(=S)NC(=O)c2sc3ccccc3c2Cl)cccc1C(=O)O	-3%	2%	236%	161*	61*	-27%
COc1ccc2nc(SCC(=O)C(C)(C)C)[nH]c2c1	1%	0%	114%	65*	43*	115%
O=C(O)Cc1ccc(C(=O)c2ccc(Cl)cc2Cl)s1	1%	.	0%	15	19	28%
COc1ccc(CC(C(=O)Nc2cccc(F)c2)c2nn[nH]n2)c(OC)c1 (stereo not drawn)	-5%	0%	13%	38	17*	.
CC(C)CC1NC(=O)N(CC(=O)N2c3ccccc3NC(=O)C2(C)C)C1=O (stereo not drawn)	3%	-2%	142%	-6	-4	-3%
CC(=O)Nc1cccc(NC(=O)c2ccc(Br)cc2)c1	-2%	.	184%	48	27*	?
CC(/C=C1\NC(=S)NC1=O)=C\c1ccccc1	2%	-11%	33%	24	19	3%
COc1cccc(NC(=O)C2CCCN2C(=O)NC2CCCCC2)c1 (stereo not drawn)	0%	6%	-13%	-5	-3	26%
CCOc1ccc(OCc2ccc(C(=O)O)o2)cc1	2%	-6%	182%	60*	33*	?
Cc1ccc(S(=O)(=O)C(C)C(=O)c2ccc3c(c2)OCCO3)cc1 (stereo not drawn)	12%	2%	.	9	2	30%
O=Cc1c[nH]c2ccc(S(=O)(=O)N3CCOCC3)cc12	-21%	5%	11%	-12	-4	6%
O=c1oc(-c2ccco2)nc2ccccc12	-1%	-117%	12%	-10	10	.
CC(C)Sc1nc(SCC(=O)NCc2ccco2)c2c3c(sc2n1)COC(C)(C)C3	4%	2%	?	183*	93*	2.6µM*
SMILES	SARS PLpro yeast	NS1 function inh	Pf growth 48h	Shiga inhibitor	CHX counter	Pf growth 96h
CC(C)(C)c1cc(NC(=O)c2cccc([N+](=O)[O-])c2)no1	-1%	?	394%	92*	59*	-58%
COC(=O)C1=CNC=C(C(=O)OC)C1c1ccccc1Cl	0%	-4%	-25%	-13	-2	10%
CCN(CC(=O)Nc1ccc(NC(C)=O)cc1)C(=O)/C=C/c1ccc(C)o1	-1%	.	-1%	.	.	-17%
Clc1ccc(CN2CCc3c([nH]c4ccccc34)C2)cc1Cl	-6%	-7%	?	-4	-3	?
NC(=O)C1c2ccccc2CCc2ccccc21	.	.	-5%	.	.	?
NC1=NC(=O)/C(=C/c2ccccc2OS(=O)(=O)c2ccccc2)S1	18%	7%	10µM*	-4	-1	-3%
CCOc1ccc(-c2nc(N)ncc2Oc2ccc(OC)cc2)c(O)c1	0%	0%	12µM*	-3	-3	?
Fc1ccccc1COc1cccc(/C=N/n2cnnc2)c1	-3%	-71%	27%	35	-1	.
CCOC(=O)c1[nH]c2ccc(OC)cc2c1NC(=O)c1cccc(OC)c1	-5%	-10%	-18%	-8	3	?
CN(C)C1=NC[C@H](Cc2ccccc2)N1CCc1cccc(F)c1	3%	.	?	.	.	?
Cc1cc(NCCCn2ccnc2)n2ncc(-c3ccccc3)c2n1	-9%	-5%	-67%	18	9	-99%
O=C(Nc1ccccc1F)c1ccc(CSc2ncccn2)cc1	-1%	1%	332%	86*	30*	?
CCN(CC)C(=O)c1oc2ccc(S(=O)(=O)N3CC(C)CC(C)C3)cc2c1C (stereo not drawn)	-5%	7%	?	25	2	45%
CC1(C)CC(CCNC(=O)CCl)(c2ccccc2)CCO1 (stereo not drawn)	0%	2%	?	-11	-2	?
COc1ccc2nc(NC(=O)CSC3=NCCS3)sc2c1	-6%	5%	-2%	55	32*	-14%
COc1ccc(/C(C)=N/NC(=O)c2nnn(-c3nonc3N)c2-c2ccccc2)cc1	-1%	-10%	6%	-6	-2	62%
C=CCOc1ccc(C2C(C(=O)c3ccco3)=C(O)C(=O)N2CCCN(CC)CC)cc1 (stereo not drawn)	4%	0%	28%	31	9.5*	46%
COC(=O)[C@@]12CCCCN1[C@H](c1ccc(-c3ccccc3)cc1)[C@H]1C(=O)N(C)C(=O)[C@H]12	-4%	.	-19%	.	.	1%

From PubChem BioAssay
